From PubChem BioAssay
Activity calls are given as the source filed them. No rule for the calls is given here. Where a SMILES comes first, the peptide text is derived from it. [ ]: non-standard residue; d: D form. ξ: configuration not given here. ξV = CC(C)C(N)C(=O)O

system: Botulinum neurotoxin type F light chain protease (Clostridium botulinum); experiment: Clostridium botulinum type F light chain protease inhibitors, microsphere substrate cleavage, validation (AID 588459); details: multiplex microsphere protease substrate cleavage assay, flow cytometry; at 10 µM; stronger effect = higher value

Row | SMILES | inhibition
1 | C[C@]12CC[C@H]3C(=CCc4cc(O)ccc43)[C@@H]1CCC2=O | 0.5% (inactive)
2 | Cc1ccccc1OCCSc1nc2ncnc(N)c2[nH]1 | 0.8% (inactive)
3 | COc1ccc2cc([C@H](C)C(=O)O)ccc2c1 | 0.3% (inactive)
4 | CC(CCc1ccccc1)NC(=O)/C=C/c1ccccc1 (stereo not given) | 4.2% (inactive)
5 | CSc1ccc(/C=N/N2CCN(Cc3ccc(C)cc3C)CC2)cc1 | -0.3% (inactive)
6 | CC1CCN(C(=O)Oc2ccccc2)CC1 | -2.4% (inactive)
7 | O=C(c1ccccc1)N1CCN(C(=O)c2ccccc2)CC1 | -0.3% (inactive)
8 | COc1ccccc1/C=C/C(=O)OCCN1CCOCC1 | 3% (inactive)
9 | C[C@H](NC(=O)OC(C)(C)C)C(=O)NCC1CCC(C(=O)O)CC1 (stereo not given in full) | 2.7% (inactive)
10 | CCOC(=O)C1(Cc2cccc(Cl)c2)CCCN(C2CCN(C(C)=O)CC2)C1 (stereo not given) | 9.1% (inactive)
11 | Cc1ccc2nc(C)c3c(c2c1)OC(C(C)(Cl)Br)C3 (stereo not given) | -0.4% (inactive)
12 | C[N+]12CCCCC1C(COC(=O)c1ccc3c(c1)OCO3)CCC2 (stereo not given) | 2.1% (inactive)
13 | C=C(C)COc1ccc(-c2nc(N)ncc2-c2ccc(OC)cc2)c(O)c1 | 2.8% (inactive)
14 | CC(=O)NC(Cc1c[nH]c2ccccc12)C(=O)N/N=C/c1ccccc1 (stereo not given) | -1.4% (inactive)
15 | Cc1ccc(C(=O)Nc2ccccc2C(=O)NC(C(=O)O)C(C)C)cc1 (stereo not given) | 4.4% (inactive)
16 | COc1ccc2c(c1)c(CC(=O)O)c(C)n2C(=O)c1ccc(Cl)cc1 | 0.9% (inactive)
17 | COc1ccc(NC(=O)C2CCCN2C(=O)OC(C)(C)C)cc1 (stereo not given) | 4.1% (inactive)
18 | CC(=O)NC(C(=O)NCC(N)=O)C(C)C (stereo not given) (Ac-[ξV]-Gly-NH2) | -3% (inactive)
19 | COc1cc(C(=O)OCCn2c(=O)c3c(ncn3CCN(C)C)n(C)c2=O)cc(OC)c1OC | 5.1% (inactive)
20 | COc1ccc(-c2noc(CCc3ccccc3)n2)cc1 | -8.8% (inactive)

Row | SMILES | inhibition
21 | COc1ccc(/C=N\NC(=O)CCc2c(C)n[nH]c2C)c(OC)c1OC | -0.8% (inactive)
22 | c1ccc(-c2ccccn2)nc1 | -0.7% (inactive)
23 | COc1ccc(C=NCC2COc3ccccc3O2)cc1OC (stereo not given) | -0.8% (inactive)
24 | C/C(=N\N=C1\NC(=O)C(CC(=O)Nc2ccc(Cl)cc2)S1)c1ccco1 (stereo not given) | -0.1% (inactive)
25 | CCOC(=O)c1ccc(NC(=S)NCCc2ccccc2F)cc1 | 4.9% (inactive)
26 | COc1cc(Cl)cc2c1Sc1ccccc1/C2=C/CCN(C)C | -4.5% (inactive)
27 | COCCCC/C(=N\OCCN)c1ccc(C(F)(F)F)cc1 | -1.3% (inactive)
28 | Cn1cc(CN(CCO)Cc2cccs2)c(-c2cccc(Cl)c2)n1 | 1.3% (inactive)
29 | CC(NC(=O)c1ccc(OC2CCN(Cc3ccccn3)CC2)cc1)c1ccccc1 (stereo not given) | 2.8% (inactive)
30 | Cc1occc(=O)c1O | 2.1% (inactive)
31 | Cc1ccc2c(c1)C1OCCC1C1N2C(=O)C2C(C(=O)O)C3C=CC21O3 (stereo not given) | -1.8% (inactive)
32 | NC(N)=N/N=C/c1c(Cl)cccc1Cl | -0.2% (inactive)
33 | CCCCOc1ccc(CC(=O)NO)cc1 | -1.6% (inactive)
34 | c1ccc(-c2ccc(C(c3ccccc3)n3ccnc3)cc2)cc1 (stereo not given) | -0.7% (inactive)
35 | CCOC(=O)C1C(=O)OC(C)(C)C1C(C)C(=O)c1ccc(C)cc1 (stereo not given) | 4.4% (inactive)
36 | COc1ccc(NC(=O)Nc2ccc(C(C)C)cc2)cc1 | 2.7% (inactive)
37 | O=C(O)CP(=O)(O)O | 1.3% (inactive)
38 | CCN(CC)CCNC(=O)c1cc(Cl)c(N)cc1OC | -1.3% (inactive)
39 | CCn1c(/C=C/c2ccccc2)nc2ccccc2c1=O | 2.4% (inactive)
40 | CC(=O)[C@H]1[C@H](C#N)C[C@H]2[C@@H]3CC=C4C[C@@H](O)CC[C@]4(C)[C@H]3CC[C@@]21C | 4.5% (inactive)

target: Botulinum neurotoxin type A (Clostridium botulinum) (UniProt P0DPI0); experiment: BoNT/A light chain protease inhibitors, biochemical, multiplex microsphere flow cytometry, validation set (AID 588460); details: at 10 µM, stronger effect = higher value
Sequence (P0DPI0 whole entry, looked up): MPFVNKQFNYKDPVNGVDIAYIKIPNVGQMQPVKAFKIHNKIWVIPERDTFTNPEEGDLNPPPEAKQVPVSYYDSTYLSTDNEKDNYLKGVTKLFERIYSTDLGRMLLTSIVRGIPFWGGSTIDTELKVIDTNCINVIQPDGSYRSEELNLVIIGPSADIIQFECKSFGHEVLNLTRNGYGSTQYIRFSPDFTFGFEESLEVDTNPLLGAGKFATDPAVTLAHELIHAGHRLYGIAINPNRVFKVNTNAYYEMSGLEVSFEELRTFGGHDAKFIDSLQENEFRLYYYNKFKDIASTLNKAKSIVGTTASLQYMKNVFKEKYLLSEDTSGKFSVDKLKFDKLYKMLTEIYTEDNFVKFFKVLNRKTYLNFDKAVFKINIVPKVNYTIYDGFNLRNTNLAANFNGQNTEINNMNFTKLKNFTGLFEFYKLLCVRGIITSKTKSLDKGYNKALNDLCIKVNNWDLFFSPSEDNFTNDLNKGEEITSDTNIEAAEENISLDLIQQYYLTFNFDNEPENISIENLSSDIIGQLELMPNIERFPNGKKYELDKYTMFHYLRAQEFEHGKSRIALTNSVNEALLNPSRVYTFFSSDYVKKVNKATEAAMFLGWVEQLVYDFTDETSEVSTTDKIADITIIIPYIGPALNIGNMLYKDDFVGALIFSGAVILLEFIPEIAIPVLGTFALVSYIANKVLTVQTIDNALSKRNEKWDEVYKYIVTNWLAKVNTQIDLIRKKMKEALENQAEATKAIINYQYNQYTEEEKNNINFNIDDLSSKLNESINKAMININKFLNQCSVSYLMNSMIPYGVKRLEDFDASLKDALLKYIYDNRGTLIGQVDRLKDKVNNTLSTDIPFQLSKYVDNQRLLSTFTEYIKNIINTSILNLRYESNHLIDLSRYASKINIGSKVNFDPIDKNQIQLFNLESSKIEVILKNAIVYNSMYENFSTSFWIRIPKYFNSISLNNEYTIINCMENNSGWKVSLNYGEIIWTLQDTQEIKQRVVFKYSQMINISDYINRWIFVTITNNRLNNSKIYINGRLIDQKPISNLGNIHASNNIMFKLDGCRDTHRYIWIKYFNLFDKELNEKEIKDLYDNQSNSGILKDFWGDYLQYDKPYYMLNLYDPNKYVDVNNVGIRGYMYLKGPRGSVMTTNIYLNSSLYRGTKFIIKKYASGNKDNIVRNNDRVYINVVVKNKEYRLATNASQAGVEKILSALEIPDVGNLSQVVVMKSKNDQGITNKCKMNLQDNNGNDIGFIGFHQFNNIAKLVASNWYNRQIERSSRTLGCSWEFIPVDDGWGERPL

Row | SMILES | inhibition
41 | C[C@]12CC[C@H]3C(=CCc4cc(O)ccc43)[C@@H]1CCC2=O | -0.6% (inactive)
42 | Cc1ccccc1OCCSc1nc2ncnc(N)c2[nH]1 | -1% (inactive)
43 | COc1ccc2cc([C@H](C)C(=O)O)ccc2c1 | -0.1% (inactive)
44 | CC(CCc1ccccc1)NC(=O)/C=C/c1ccccc1 (stereo not given) | 0.4% (inactive)
45 | CSc1ccc(/C=N/N2CCN(Cc3ccc(C)cc3C)CC2)cc1 | -0.6% (inactive)
46 | CC1CCN(C(=O)Oc2ccccc2)CC1 | -1.5% (inactive)
47 | O=C(c1ccccc1)N1CCN(C(=O)c2ccccc2)CC1 | -0.7% (inactive)
48 | COc1ccccc1/C=C/C(=O)OCCN1CCOCC1 | -2.1% (inactive)
49 | C[C@H](NC(=O)OC(C)(C)C)C(=O)NCC1CCC(C(=O)O)CC1 (stereo not given in full) | -2.2% (inactive)
50 | CCOC(=O)C1(Cc2cccc(Cl)c2)CCCN(C2CCN(C(C)=O)CC2)C1 (stereo not given) | 0.7% (inactive)
51 | Cc1ccc2nc(C)c3c(c2c1)OC(C(C)(Cl)Br)C3 (stereo not given) | -0.5% (inactive)
52 | C[N+]12CCCCC1C(COC(=O)c1ccc3c(c1)OCO3)CCC2 (stereo not given) | 0.2% (inactive)
53 | C=C(C)COc1ccc(-c2nc(N)ncc2-c2ccc(OC)cc2)c(O)c1 | 1.4% (inactive)
54 | CC(=O)NC(Cc1c[nH]c2ccccc12)C(=O)N/N=C/c1ccccc1 (stereo not given) | -0.1% (inactive)
55 | Cc1ccc(C(=O)Nc2ccccc2C(=O)NC(C(=O)O)C(C)C)cc1 (stereo not given) | 0.5% (inactive)
56 | COc1ccc2c(c1)c(CC(=O)O)c(C)n2C(=O)c1ccc(Cl)cc1 | -1.5% (inactive)
57 | COc1ccc(NC(=O)C2CCCN2C(=O)OC(C)(C)C)cc1 (stereo not given) | 0.9% (inactive)
58 | CC(=O)NC(C(=O)NCC(N)=O)C(C)C (stereo not given) (Ac-[ξV]-Gly-NH2) | 0.1% (inactive)
59 | COc1cc(C(=O)OCCn2c(=O)c3c(ncn3CCN(C)C)n(C)c2=O)cc(OC)c1OC | 2.5% (inactive)
60 | COc1ccc(-c2noc(CCc3ccccc3)n2)cc1 | -1.1% (inactive)

Row | SMILES | inhibition
61 | COc1ccc(/C=N\NC(=O)CCc2c(C)n[nH]c2C)c(OC)c1OC | 0.3% (inactive)
62 | c1ccc(-c2ccccn2)nc1 | 0.3% (inactive)
63 | COc1ccc(C=NCC2COc3ccccc3O2)cc1OC (stereo not given) | -3.3% (inactive)
64 | C/C(=N\N=C1\NC(=O)C(CC(=O)Nc2ccc(Cl)cc2)S1)c1ccco1 (stereo not given) | 0.1% (inactive)
65 | CCOC(=O)c1ccc(NC(=S)NCCc2ccccc2F)cc1 | 2.4% (inactive)
66 | COc1cc(Cl)cc2c1Sc1ccccc1/C2=C/CCN(C)C | -1.1% (inactive)
67 | COCCCC/C(=N\OCCN)c1ccc(C(F)(F)F)cc1 | -0.2% (inactive)
68 | Cn1cc(CN(CCO)Cc2cccs2)c(-c2cccc(Cl)c2)n1 | 1.3% (inactive)
69 | CC(NC(=O)c1ccc(OC2CCN(Cc3ccccn3)CC2)cc1)c1ccccc1 (stereo not given) | 0.5% (inactive)
70 | Cc1occc(=O)c1O | 0.8% (inactive)
71 | Cc1ccc2c(c1)C1OCCC1C1N2C(=O)C2C(C(=O)O)C3C=CC21O3 (stereo not given) | -0.8% (inactive)
72 | NC(N)=N/N=C/c1c(Cl)cccc1Cl | 0.6% (inactive)
73 | CCCCOc1ccc(CC(=O)NO)cc1 | -0.2% (inactive)
74 | c1ccc(-c2ccc(C(c3ccccc3)n3ccnc3)cc2)cc1 (stereo not given) | -1.3% (inactive)
75 | CCOC(=O)C1C(=O)OC(C)(C)C1C(C)C(=O)c1ccc(C)cc1 (stereo not given) | 0.5% (inactive)
76 | COc1ccc(NC(=O)Nc2ccc(C(C)C)cc2)cc1 | 1.5% (inactive)
77 | O=C(O)CP(=O)(O)O | 0.3% (inactive)
78 | CCN(CC)CCNC(=O)c1cc(Cl)c(N)cc1OC | -0.2% (inactive)
79 | CCn1c(/C=C/c2ccccc2)nc2ccccc2c1=O | -1.7% (inactive)
80 | CC(=O)[C@H]1[C@H](C#N)C[C@H]2[C@@H]3CC=C4C[C@@H](O)CC[C@]4(C)[C@H]3CC[C@@]21C | 1.4% (inactive)
